# Sampled rows, rich in hits. Any-hit rate of the full collection: about 2.3%.
# KKLEB cytotox = cytotoxicity in KKLEB CF airway cells, primary screen, cytotoxicity control for CF NF-kB inhibitor project, cell-based, uHTS, fluorescence assay plates | 360,000 compounds, 0.36% hits | activity change (cytotoxicity), % at 5 µM | KKLEB CF airway cells viability, ATPlite luminescence, overnight; active compounds read low; cells stimulated with P. aeruginosa culture filtrate;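 active = corrected activity change at or below -50% at 5 µM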
# hiPSC survival = enhancers of single-cell hiPSC survival, primary screen, ATPlite luminescence | 100% = ROCK inhibitor wells, 0% = DMSO | AID 602274, 2012 | 360,000 compounds, 0.044% hits | survival enhancement, % at 20 µM; in the data active = survival enhancement above about 18%;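 also: cells exposed to compounds for 16 hours before the ATP read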
# TWEAK Fn14 block = inhibitors of TWEAK-Fn14 signaling, primary screen, luciferase reporter cells, uHTS | TWEAK-stimulated Fn14 reporter cells, luciferase luminescence, 8 h | inhibition, % at 10 µM | 360,000 compounds, 2% hits | AID 1159606, 2016; in the data active = inhibition above about 50%
# CF NFkB inh = inhibitors of PAF-induced NF-kB signaling, primary screen, cell-based, GFP fluorescence, uHTS. 360,000 compounds, 0.86% hits. KKLEB NF-kB-GFP reporter, GFP fluorescence overnight. inhibition, % at 5 µM;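 active = at least 50% inhibition at 5 µM, scaled per plate between neutral and stimulator controls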;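 also: PAF is a Pseudomonas aeruginosa culture filtrate used as stimulus; plate controls were PAF-stimulated DMSO wells for no effect and unstimulated DMSO wells for full effect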
# LGR2 antag = inhibitors of bursicon-induced LGR2 CRE-luciferase signal, primary screen, cell-based, HEK293, CRE-luciferase reporter, bursicon stimulation; Drosophila bursicon receptor LGR2 (rickets); bursicon-stimulated, 4 h; inhibition, % at 9.99 µM; 380,000 compounds, 0.35% hits; AID 720647, 2013;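 active = drop in luminescence signal, shown as inhibition above about 50% in the replicate tests, limit read from the data, passing the limit was not always enough; inconclusive = probably only some replicates passing the limit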;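 also: agonist challenge used bursicon conditioned medium at about half maximal strength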
# HIF-2a inh = HIF-2a reporter inhibitors, primary screen, luminescence, 786-0 RCC cells. 786-0 RCC cells HIF-2a reporter, luciferase luminescence, overnight. inhibition, % at 18.8 µM. 360,000 compounds, 0.72% hits;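 active = inhibition of the luminescence signal of 40% or more relative to plate controls, in a single-dose primary screen at 18.75 µM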
# CF NFkB conf = inhibitors of PAF-induced NF-kB signaling, retest, confirmation, cell-based, GFP fluorescence, single concentration | shares compounds with CF NFkB inh | KKLEB CF airway cells, overnight | inhibition, % at 5 µM | 1,300 compounds, 64% hits | AID 602472, 2012; in the data active = inhibition above about 40%;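 also: stimulus PAF is a Pseudomonas aeruginosa filtrate and not platelet activating factor; plate controls were DMSO wells with stimulus for no effect and unstimulated DMSO wells for full effect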
# * = called active by the depositor; ? = inconclusive; / = no result given.
SMILES,KKLEB cytotox,hiPSC survival,TWEAK Fn14 block,CF NFkB inh,LGR2 antag,HIF-2a inh,CF NFkB conf
CSc1nnc(-c2ccccc2)o1,9,-2,-11,-15,-2,-4,/
CC(C)(C)SCCNC(=O)c1ccccc1,2,0,6,-17,/,-148,/
C[C@H]1CN([C@@H](C)CO)S(=O)(=O)c2ccc(-c3ccncc3)cc2O[C@@H]1CN(C)C(=O)C1CCCCC1,/,/,/,/,-9,/,/
c1ccc2c(-c3cncc4ccccc34)cncc2c1,-32,2,54*,76*,14,35,43*
CC(=O)N(C)c1ccc(N=C2C(=O)Nc3ccccc32)cc1,2,0,14,-5,/,16,/
C[C@H](CO)N1C[C@H](C)[C@H](CN(C)C(=O)Nc2ccc(F)cc2)Oc2ncc(C#CC3CC3)cc2C1=O,/,/,/,/,9,/,/
COc1ccc(C(=O)NC2CC2)cc1OC1CCN(Cc2cc(C)c(C)cc2C)CC1,2,0,88*,0,-10,11,/
O=C1CC(=O)OC(c2ccc([N+](=O)[O-])cc2)O1,-22,1,102*,90*,/,86*,111*
COc1cc2nc(NC(=O)c3ccccc3)[nH]c(=O)c2cc1OC,6,0,-9,-22,/,-4,/
CCOC(=O)c1c(O)c2cc(Cl)ccc2n(CC)c1=O,-6,0,9,15,0,16,/
CC1(Cc2ccc(Cl)cc2)C(=O)Nc2ccc(-c3cccnc3)cc21 (stereo not drawn),-30,-2,84*,79*,19,16,91*
O=C(Nc1nc2ccc(F)cc2s1)C1CCN(S(=O)(=O)c2cc([N+](=O)[O-])ccc2Cl)CC1,-17,-2,84*,79*,4,-209,72*
Cc1ccc(NC(=O)/C=C/c2ccco2)nc1,-38,-3,40,65*,-38,-151,73*
C=CCN1c2ccccc2Sc2cnccc21,-11,4,56*,80*,19,5,91*
CCOc1cc2c(cc1O)C(=NOC)CC1C2CCC2(C)C(O)CCC12 (stereo not drawn),-17,0,4,52*,-6,14,76*
COc1ccc(CNC(=O)CSc2nnc3c(n2)[nH]c2ccc(OC)cc23)cc1,-1,0,-24,-2,-15,15,/
COc1cccc(N(C(=O)c2snc(C(N)=O)c2N)C(C(=O)NCC2CCCO2)c2cccs2)c1 (stereo not drawn),-10,0,7,3,0,-4,/
COc1nc(=O)n(C2C=CC(=O)O2)cc1F (stereo not drawn),-18,-6,64*,87*,-23,-4,23
CN(C)S(=O)(=O)c1cccc(NC(=O)CSc2nc3c(cc2C#N)C(=O)CC(C)(C)C3)c1,-20,-1,37,58*,29,-12,35
COCC#Cc1ccc2c(c1)O[C@H](CN(C)Cc1ccc3c(c1)OCO3)[C@H](C)CN([C@@H](C)CO)S2(=O)=O,/,/,/,/,6,/,/
COc1ccc(CN(C)C[C@H]2OCCCC[C@H](C)Oc3ccc(NS(C)(=O)=O)cc3C(=O)N([C@H](C)CO)C[C@H]2C)cc1,/,/,/,/,-5,/,/
COc1ccc(C(=O)/C(C#N)=N/Nc2cccc([N+](=O)[O-])c2)cc1,-47,2,60*,54*,-18,-67,/
COc1ccc2oc(=Nc3cccc(F)c3)c(C(N)=O)cc2c1,-2,1,-10,-6,-49,-48,/
COc1ccc(NC(=O)N(C)C[C@@H]2Oc3c(NS(=O)(=O)c4ccc(Cl)cc4)cccc3C(=O)N([C@@H](C)CO)C[C@@H]2C)cc1,/,/,/,/,6,/,/
COc1ccc(OC)c(C2CC(=O)c3c([nH]c(C(=O)OC(C)C)c3C)C2)c1 (stereo not drawn),-12,-2,50,61*,-10,-38,86*
SMILES,KKLEB cytotox,hiPSC survival,TWEAK Fn14 block,CF NFkB inh,LGR2 antag,HIF-2a inh,CF NFkB conf
COc1ccc2c3c(n(C)c2c1)[C@@H](CO)N(Cc1ccccc1)CC31CCN(C)CC1,/,/,/,/,0,/,/
CCNC(=O)C[C@H]1C=C[C@H](NS(=O)(=O)c2ccc(C)cc2)[C@@H](CO)O1,/,/,/,/,0,/,/
Brc1cccc(CSc2nnc(-c3ccncc3)o2)c1,10,1,62*,59*,34,-9,69*
O=C(Nc1ccccc1)c1nc[nH]c1C(=O)NCCCCNC(=O)c1[nH]cnc1C(=O)Nc1ccccc1,-13,0,35,54*,4,4,59*
COc1ccc(OC)c(-c2nnc3n2N=C(c2ccc(OC)c(OC4CCCC4)c2)CS3)c1,-21,-1,13,66*,/,25,71*
COc1ccccc1N1CCN(c2ncc(C(=O)N3CCN(c4cccc(Cl)c4)CC3)c3ccccc23)CC1,-14,0,80*,2,39,9,/
Cc1c(CCC(=O)NCC(=O)NCC(=O)O)c(=O)oc2cc3oc4c(c3cc12)CCCC4,-2,0,9,-2,-10,26,/
CCOC(=O)CCc1c(C)c2ccc(OCc3cc([N+](=O)[O-])ccc3OC)c(C)c2oc1=O,/,/,/,/,5,/,/
C[C@@H]1CCCCO[C@@H](CN(C)C(=O)C2CCCCC2)[C@H](C)CN([C@@H](C)CO)C(=O)c2cc(NC(=O)CCCN(C)C)ccc2O1,/,/,/,/,-4,/,/
COc1ccc(NC(=O)N2CCC3(CC2)CN(C(C)=O)[C@H](CO)c2[nH]c4cc(OC)ccc4c23)cc1,/,/,/,/,3,/,/
C[C@H]1CN([C@@H](C)CO)C(=O)Cc2cc(NS(=O)(=O)c3ccccc3)ccc2O[C@H]1CN(C)S(C)(=O)=O,/,/,/,/,1,/,/
COc1ccccc1-c1cc(NC=O)c2ncc(-c3cccc(C(C)=O)c3)n2c1,-19,1,47,59*,/,-29,44*
COc1ccc(NC(=O)N(C)C[C@H]2OCCCC[C@H](C)Oc3ccc(NC(=O)Nc4ccc5c(c4)OCO5)cc3C(=O)N([C@@H](C)CO)C[C@H]2C)cc1,/,/,/,/,6,/,/
CCc1nc(Cl)c(C#N)c2c1CSC(C)(C)C2,-21,0,-3,58*,-12,22,42*

# Screening data (PubChem BioAssay)
